The values below come from PubChem BioAssay (NCI).

Each structure is given as a SMILES string. The panel holds about 79,000 compounds, 15% with a hit somewhere; the sample as a whole holds those more often. A number with no mark means an inactive call. Active and inactive are the calls of the source. Cut-off read from the data, not from the text of the source: active = growth inhibition above about 70%; inactive = the rest.

The nature of experiment [1]: NCI Yeast Anticancer Drug Screen. Data for the rad50 strain (AID 155).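 Note: 0% = growth of vehicle-only cultures of the same strain.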 The settings on record: S. cerevisiae rad50 strain growth inhibition; at 50.0 µM; hits give high values. An outline of the steps: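 A DNA repair-deficient yeast mutant serves as the test organism; compound-induced growth inhibition is calculated against vehicle-treated cells.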
Experiment [2] can be described thus: NCI Yeast Anticancer Drug Screen. Data for the mec2-1 strain (AID 157). To be noted: S. cerevisiae mec2-1 strain, at 50.0 µM, hits give high values. The method in brief: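 mec2-1 yeast strain, carrying an alteration in DNA damage repair or cell cycle control, was exposed to compounds; growth inhibition was measured relative to vehicle-treated controls.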
Experiment [3] in a line: NCI Yeast Anticancer Drug Screen. Data for the sgs1 mgt1 strain (AID 161).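 Note: 0% = growth of cultures given vehicle only.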 To be noted: S. cerevisiae sgs1 mgt1 strain, at 50.0 µM, hits give high values. The method in brief:
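This yeast growth screen uses a strain with defined DNA-repair lesions; compound-treated growth is compared with vehicle-treated growth.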

A short description of experiment [4]: NCI Yeast Anticancer Drug Screen. Data for the cln2 rad14 strain (AID 165).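 Note: 0% = growth equal to vehicle treated cultures.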 The settings on record: S. cerevisiae cln2 rad14 strain, at 50.0 µM, hits give high values. An outline of the steps: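 Yeast carrying cln2 and rad14 alterations (cell cycle control and DNA damage repair) were exposed to compounds. Growth inhibition was measured against vehicle-treated controls.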

The nature of experiment [5]: NCI Yeast Anticancer Drug Screen. Data for the bub3 strain (AID 167). To be noted: S. cerevisiae bub3 mutant strain, at 50.0 µM, hits give high values. An outline of the steps: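 Inhibition values come from growth of compound-treated mutant yeast normalised to vehicle-treated controls.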
Experiment [6] can be described thus: NCI Yeast Anticancer Drug Screen. Data for the mlh1 rad18 strain (AID 175). The settings on record: S. cerevisiae mlh1 rad18 strain growth inhibition; at 50.0 µM; hits give high values. An outline of the steps: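 Growth inhibition of the yeast strain was measured after compound exposure and expressed relative to vehicle-treated controls. The strain carries defined defects in DNA damage repair.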

For `O=C(c1ccccc1)c1ccccc1-c1nc2ccccc2c(=O)o1`, the growth inhibition is 11.8% in experiment [1]; -6.65% in experiment [2]; 1.65% in experiment [3]; 29.9% in experiment [4]; 30.8% in experiment [5]; -0.8% in experiment [6].

`CN(C)c1ccc(Cc2ccc(N(C)C)c3cccnc23)c2ncccc12`: the growth inhibition is -5.45% in experiment [1]; -9.65% in experiment [2]; 13.7% in experiment [3]; -13.4% in experiment [4]; 12.3% in experiment [5]; 1.4% in experiment [6].

Consider `O=c1nc(NCC23CC4CC(CC(C4)C2)C3)ccn1C1OC(CO)C(O)C1O` (stereo unspecified), for which the growth inhibition in experiment [1] is 21.8%; in experiment [2] it was -0.95%; in experiment [3], -8.1%; in experiment [4], 16.6%; in experiment [5], -4.95%; in experiment [6] it was -6.5%.

For the molecule `NC(=O)Cc1ccccn1`, the growth inhibition in experiment [1] is 5.05%; in experiment [2], -2.6%; in experiment [3] it was 2.95%; in experiment [4] it was -8.15%; in experiment [5], 5.25%; in experiment [6], 1.4%.

Turning to `COC(CN(C)C(=S)Nc1cccc2ccccc12)OC`, the growth inhibition in experiment [1] is -31.9%; in experiment [2], -74%; in experiment [3] it was -23.6%; in experiment [4] it was -11.7%; in experiment [5] it was -6.2%; in experiment [6], -30.9%.

Take `COC[C@@H](N=Cc1ccc(OC)cc1)C(C)C`: the growth inhibition is -12.2% in experiment [1]; -19.4% in experiment [2]; -49.6% in experiment [3]; -28.8% in experiment [4]; 25.9% in experiment [5]; -30.5% in experiment [6].

As to `COc1cc(C2c3cc4c(cc3OC(N3CCNCC3)C2C)OCO4)cc(OC)c1OC` (stereo unspecified), the growth inhibition was -17.5% in experiment [1]; -42.8% in experiment [2]; -27.8% in experiment [3]; -22.7% in experiment [4]; -3.6% in experiment [5]; -27.5% in experiment [6].

Regarding `CCCCCCCCCCCCCCCCCC1=NCC(C)O1` (stereo unspecified), the growth inhibition is 4.6% in experiment [1]; -14% in experiment [2]; -0.35% in experiment [3]; 19.6% in experiment [4]; 13.3% in experiment [5]; -10.1% in experiment [6].

For `C1CCCC(N2N=NC3C4CC(C5N=NN(C6CCCCCC6)C45)C32)CC1` (stereo unspecified), the growth inhibition in experiment [1] is 12.8%; in experiment [2], 17.5%; in experiment [3], 7.65%; in experiment [4], 64.8%; in experiment [5], -8.55%; in experiment [6], 11.7%.

`CC1/C(=N/Nc2ccc([N+](=O)[O-])cc2)CC2C3(C)CCC2(C(C)C(=O)O)C(=O)C13` (stereo unspecified): the growth inhibition in experiment [1] was 78% (active); in experiment [2], 33.4%; in experiment [3], 83.5% (active); in experiment [4], 45.7%; in experiment [5], 44.8%; in experiment [6], 88.7% (active).

On to `N#CCC1(O)c2ccccc2-c2ccccc21`, for which the growth inhibition in experiment [1] is -11.9%; in experiment [2] it was 7.45%; in experiment [3] it was 8%; in experiment [4], -6.25%; in experiment [5] it was 1.4%; in experiment [6] it was 9.9%.

On to `O=C(O)C(Cc1ccc(OS(=O)(=O)Cc2ccccc2)cc1)NS(=O)(=O)Cc1ccccc1` (stereo unspecified), for which the growth inhibition is 29.9% in experiment [1]; 5.2% in experiment [2]; 8.1% in experiment [3]; 5.1% in experiment [4]; 12.4% in experiment [5]; 24.1% in experiment [6].

Take `CC1NC(C(=O)O)Cc2cc(O)c(O)cc21` (stereo unspecified): the growth inhibition was -21.2% in experiment [1]; -36.6% in experiment [2]; -30.8% in experiment [3]; 5.35% in experiment [4]; -34.8% in experiment [5]; -49.2% in experiment [6].

On to `CCCC(O)C(C)C(C)O` (stereo unspecified), for which the growth inhibition in experiment [1] was -28.5%; in experiment [2], -16.1%; in experiment [3], -17.4%; in experiment [4] it was 25.1%; in experiment [5], -2.15%; in experiment [6], -8.75%.

`COc1nsc2ccc(C(C)C(N)=O)cc12` (stereo unspecified): the growth inhibition in experiment [1] is -35.5%; in experiment [2], 3.8%; in experiment [3] it was -9.1%; in experiment [4] it was -22.4%; in experiment [5], -2.25%; in experiment [6] it was -4.4%.

For `COc1cc(/C=C/C(=O)OC2C(O)C3CC(OC(=O)c4cc(OC)c(OC)c(OC)c4)CC2N3C)cc(OC)c1OC` (stereo unspecified), the growth inhibition in experiment [1] was 0.55%; in experiment [2], -21.6%; in experiment [3], 7.6%; in experiment [4], 6.15%; in experiment [5], -7.95%; in experiment [6], -4.95%.

With `Oc1ccccc1CN1CCOCC1` (tested in a mixture with another compound), the growth inhibition in experiment [1] is -2.7%; in experiment [2] it was -7.05%; in experiment [3], 6.95%; in experiment [4] it was -46.2%; in experiment [5], 0.2%; in experiment [6], -6.25%.

Take `CCOC(=O)C(N)Cc1cc(I)c(O)c(I)c1` (stereo unspecified): the growth inhibition is -20.1% in experiment [1]; -31.1% in experiment [2]; -14.4% in experiment [3]; 7.8% in experiment [4]; -23.2% in experiment [5]; -25.1% in experiment [6].

On to `COc1cc(/C=C/C(=O)Oc2ccccc2)ccc1C(=O)O/C=C/c1ccccc1`, for which the growth inhibition was 3.65% in experiment [1]; -4.7% in experiment [2]; 1.85% in experiment [3]; 21.4% in experiment [4]; -5.15% in experiment [5]; 13.5% in experiment [6].

For `C/C(CC(=O)Nc1ccc(NC(=O)C/C(C)=N\NC(N)=O)cc1)=N/NC(N)=O`, the growth inhibition in experiment [1] is 3.5%; in experiment [2] it was -23.9%; in experiment [3], -4.65%; in experiment [4], 11.1%; in experiment [5], -14.1%; in experiment [6], 6.75%.

Take `CCc1cccc(CC)c1N(C(C)=O)C(C)=O`: the growth inhibition in experiment [1] was 8.55%; in experiment [2] it was -1.3%; in experiment [3], -11.7%; in experiment [4], -8.85%; in experiment [5] it was 19.2%; in experiment [6] it was 3.2%.
